Laboratory results as given in PubChem BioAssay AID1159580 (chemical genetic matrix, 2015).
Hit rate of the full screen: of about 5,500 compounds, about 2,000 (36%) were called active. Another 18% or so got no clear call; they are omitted. No stated cut-off is given here; in the data, active means normalized growth mostly below about 0.91 (no sharp cut-off); inconclusive means no clear call, values can overlap the other calls; inactive means mostly above about 0.92. This is one part of the list.

Assay: chemical genetic growth profiling, strain panel (AID 1159580);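 further: tested at 20 µM; growth read once vehicle control cultures reached saturation at 30 °C; 1 = growth at the plate median or of vehicle wells; lower values mean less growth of the strain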
Settings: growth OD

Measured: normalized growth

FC(F)(F)c1cccc(N2CCNCC2)c1
inactive: S. cerevisiae deletion strains, locus YJL187C, strain SWE1, hits give low values 0.999 | S. cerevisiae deletion strains, locus YJR043C, strain POL32, hits give low values 1 | S. cerevisiae deletion strains, locus YJR075W, strain HOC1, hits give low values 0.958 | S. cerevisiae deletion strains, locus YKL009W, strain mrt4, hits give low values 1 | S. cerevisiae deletion strains, locus YKL068W, hits give low values 0.997 | S. cerevisiae deletion strains, locus YKL085W, strain MDH1 (second series), hits give low values 0.995 | S. cerevisiae deletion strains, locus YKL085W, strain MDH1, hits give low values 0.995 | S. cerevisiae deletion strains, locus YKL160W, strain elf1, hits give low values 0.988 | S. cerevisiae deletion strains, locus YKL190W, strain CNB1, hits give low values 1.01 | S. cerevisiae deletion strains, locus YKR001C, strain vps1, hits give low values 0.992 | S. cerevisiae deletion strains, locus YKR026C, strain gcn3, hits give low values 1 | S. cerevisiae deletion strains, locus YKR091W, strain srl3, hits give low values 0.997 | S. cerevisiae deletion strains, locus YLL001W, strain dnm1, hits give low values 0.982 | S. cerevisiae deletion strains, locus YLL026W, hits give low values 0.991 | S. cerevisiae deletion strains, locus YLL041C, strain sdh2, hits give low values 1 | S. cerevisiae deletion strains, locus YLR027C, strain aat2, hits give low values 0.993 | S. cerevisiae deletion strains, locus YLR039C, strain RIC1, hits give low values 1.04 | S. cerevisiae deletion strains, locus YLR058C, strain SHM2, hits give low values 1.01 | S. cerevisiae deletion strains, locus YLR102C, strain apc9, hits give low values 0.984 | S. cerevisiae deletion strains, locus YLR221C, strain rsa3, hits give low values 0.993 | S. cerevisiae deletion strains, locus YLR258W, strain gsy2, hits give low values 0.981 | S. cerevisiae deletion strains, locus YLR262C, strain YPT6 (second series), hits give low values 0.981 | S. cerevisiae deletion strains, locus YLR262C, strain YPT6, hits give low values 0.991 | S. cerevisiae deletion strains, locus YLR268W, strain sec22, hits give low values 0.993 | S. cerevisiae deletion strains, locus YLR320W, strain mms22, hits give low values 0.968 | S. cerevisiae deletion strains, locus YLR330W, strain CHS5, hits give low values 1 | S. cerevisiae deletion strains, locus YLR342W, strain FKS1 (second series), hits give low values 0.937 | S. cerevisiae deletion strains, locus YLR342W, strain FKS1, hits give low values 0.997 | S. cerevisiae deletion strains, locus YLR357W, strain rsc2, hits give low values 0.989 | S. cerevisiae deletion strains, locus YLR370C, strain arc18, hits give low values 1.01 | S. cerevisiae deletion strains, locus YLR371W, strain rom2, hits give low values 0.98 | S. cerevisiae deletion strains, locus YLR384C, strain iki3, hits give low values 0.975 | S. cerevisiae deletion strains, locus YLR418C, strain cdc73, hits give low values 0.992 | S. cerevisiae deletion strains, locus YML016C, strain PPZ1, hits give low values 1.01 | S. cerevisiae deletion strains, locus YML032C, strain rad52, hits give low values 0.965 | S. cerevisiae deletion strains, locus YML120C, strain ndi1, hits give low values 0.999 | S. cerevisiae deletion strains, locus YML124C, strain tub3, hits give low values 0.991 | S. cerevisiae deletion strains, locus YMR058W, strain fet3, hits give low values 1.01 | S. cerevisiae deletion strains, locus YMR078C, strain ctf18, hits give low values 0.986 | S. cerevisiae deletion strains, locus YMR125W, strain sto1, hits give low values 0.968 | S. cerevisiae deletion strains, locus YMR129W, hits give low values 1.01 | S. cerevisiae deletion strains, locus YMR205C, strain PFK2, hits give low values 0.965 | S. cerevisiae deletion strains, locus YMR223W, strain ubp8, hits give low values 0.981 | S. cerevisiae deletion strains, locus YMR231W, strain pep5, hits give low values 0.999 | S. cerevisiae deletion strains, locus YMR263W, strain SAP30, hits give low values 0.999 | S. cerevisiae deletion strains, locus YMR307W, strain GAS1, hits give low values 0.996 | S. cerevisiae deletion strains, locus YNL067W, strain RPL9B, hits give low values 1.01 | S. cerevisiae deletion strains, locus YNL071W, strain lat1, hits give low values 0.996 | S. cerevisiae deletion strains, locus YNL153C, strain GIM3, hits give low values 1.01 | S. cerevisiae deletion strains, locus YNL209W, strain ssb2, hits give low values 0.994 | S. cerevisiae deletion strains, locus YNL233W, strain BNI4, hits give low values 1 | S. cerevisiae deletion strains, locus YNL248C, strain rpa49, hits give low values 1 | S. cerevisiae deletion strains, locus YNL250W, strain rad50, hits give low values 1.01 | S. cerevisiae deletion strains, locus YNL271C, strain bni1, hits give low values 0.978 | S. cerevisiae deletion strains, locus YNL298W, strain CLA4, hits give low values 0.992 | S. cerevisiae deletion strains, locus YNL307C, strain MCK1, hits give low values 0.992 | S. cerevisiae deletion strains, locus YNL322C, strain KRE1 (second series), hits give low values 0.986 | S. cerevisiae deletion strains, locus YNR049C, strain mso1, hits give low values 1.01 | S. cerevisiae deletion strains, locus YNR052C, strain pop2, hits give low values 0.985 | S. cerevisiae deletion strains, locus YOL006C, strain TOP1, hits give low values 1.04 | S. cerevisiae deletion strains, locus YOL012C, strain htz1 0.923 | S. cerevisiae deletion strains, locus YOL147C, strain pex11, hits give low values 0.989 | S. cerevisiae deletion strains, locus YOR001W, strain rrp6, hits give low values 0.985 | S. cerevisiae deletion strains, locus YOR061W, strain CKA2, hits give low values 1.01 | S. cerevisiae deletion strains, locus YOR069W, strain VPS5, hits give low values 1 | S. cerevisiae deletion strains, locus YOR070C, strain gyp1, hits give low values 0.995 | S. cerevisiae deletion strains, locus YOR080W, strain dia2, hits give low values 0.98 | S. cerevisiae deletion strains, locus YOR083W, strain WHI5, hits give low values 1.03 | S. cerevisiae deletion strains, locus YOR106W, strain vam3, hits give low values 1 | S. cerevisiae deletion strains, locus YOR136W, strain idh2, hits give low values 0.987 | S. cerevisiae deletion strains, locus YOR144C, strain elg1, hits give low values 0.983 | S. cerevisiae deletion strains, locus YOR184W, strain ser1, hits give low values 1.03 | S. cerevisiae deletion strains, locus YOR265W, strain rbl2, hits give low values 0.993 | S. cerevisiae deletion strains, locus YOR270C, strain vph1, hits give low values 1.07 | S. cerevisiae deletion strains, locus YOR290C, strain snf2, hits give low values 0.973 | S. cerevisiae deletion strains, locus YOR316C, strain cot1, hits give low values 0.997 | S. cerevisiae deletion strains, locus YPL051W, strain arl3, hits give low values 0.993 | S. cerevisiae deletion strains, locus YPL055C, strain LGE1, hits give low values 1 | S. cerevisiae deletion strains, locus YPL078C, strain atp4, hits give low values 1.01 | S. cerevisiae deletion strains, locus YPL106C, strain sse1, hits give low values 0.947 | S. cerevisiae deletion strains, locus YPL240C, strain hsp82, hits give low values 0.989 | S. cerevisiae deletion strains, locus YPR119W, strain clb2, hits give low values 0.984 | S. cerevisiae deletion strains, locus YPR141C, strain kar3, hits give low values 0.988 | S. cerevisiae deletion strains, locus YPR163C, strain tif3, hits give low values 0.989 | S. cerevisiae deletion strains, locus YPR167C, strain met16, hits give low values 0.988 | S. cerevisiae deletion strains, strain wtn01, hits give low values 0.966 | S. cerevisiae strains, strain wild type, hits give low values 1.01
